Results as given in article PMC5540273 (PLoS ONE, 2017).

What was measured:
Settings in all cases: concentration: 1 μM, replicates: in singlicate; n = 1
NEK6 = tested on: NEK6
NEK7 = tested on: NEK7
NEK9 = tested on: NEK9
NIK = tested on: T1, NIK
T1 construct: gene MAP3K14

NIM1 = tested on: T2, NIM1
T2 construct: gene MGC42105

NLK = tested on: NLK
OSR1 = tested on: T3, OSR1
T3 construct: gene OXSR1

PAK1 = tested on: PAK1
PAK2 = tested on: PAK2
PAK3 = tested on: PAK3
PAK4 = tested on: PAK4
PAK6 = tested on: PAK6
PAK7 = tested on: PAK7
PCTK1 = tested on: T4, PCTK1
T4 construct: gene CDK16

PCTK2 = tested on: T5, PCTK2
T5 construct: gene CDK17

PCTK3 = tested on: T6, PCTK3
T6 construct: gene CDK18

PDGFRA = tested on: PDGFRA
PDGFRB = tested on: PDGFRB
PDPK1 = tested on: PDPK1
PFTAIRE2 = tested on: PFTAIRE2
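Also: KINOMEscan kinase panel screen.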

Row | Structure (SMILES) | %Inh (NEK6) | %Inh (NEK7) | %Inh (NEK9) | %Inh (NIK) | %Inh (NIM1) | %Inh (NLK) | %Inh (OSR1) | %Inh (PAK1) | %Inh (PAK2) | %Inh (PAK3) | %Inh (PAK4) | %Inh (PAK6) | %Inh (PAK7) | %Inh (PCTK1) | %Inh (PCTK2) | %Inh (PCTK3) | %Inh (PDGFRA) | %Inh (PDGFRB) | %Inh (PDPK1) | %Inh (PFTAIRE2)
1 | COc1ccc(Nc2nccc(N3CCC(NC(=O)Nc4cc(C)ccc4C)C3)n2)cc1 (centres unmarked) [GSK1379741] | 0% | 0% | 9% | 7% | 7% | 35% | 1% | 7% | 0% | 0% | 0% | 0% | 0% | 3% | 9% | 6% | 0% | 2% | 0% | 13%
2 | CC(C)Oc1ccc2c(-c3ccnc(Nc4ccc(N5CCN(C)CC5)cc4)n3)cnn2n1 [GW696155] | 99.8% | 92.6% | 92.9% | 21% | 75% | 47% | 87% | 83% | 53% | 28% | 47% | 56% | 44% | 99.3% | 93.5% | 60% | 55% | 97.2% | 27% | 34%
3 | CN(C1=C(c2ccccc2)C(=O)NC1=O)c1ccccc1 [SB-334860] | 15% | 0% | 17% | 0% | 34% | 35% | 4% | 0% | 0% | 0% | 5% | 0% | 18% | 5% | 8% | 11% | 0% | 19% | 5% | 27%
4 | COc1ccc(Nc2ncc(C#N)c(Nc3ccccc3C(N)=O)n2)cc1N1CCN(C)CC1.Cl [GSK1558669] | 99.9% | 97.4% | 98.2% | 96.6% | 99.9% | 71% | 100% | 91.2% | 96.9% | 100% | 99.2% | 93.9% | 99.9% | 99.2% | 98.2% | 88% | 97.9% | 100% | 37% | 97.6%
5 | O=C(NCCNc1ccnc(Nc2ccc(F)cc2)n1)c1cc2ccccc2s1 [GSK1379874] | 0% | 0% | 16% | 0% | 33% | 0% | 12% | 6% | 0% | 0% | 0% | 0% | 0% | 0% | 0% | 0% | 0% | 26% | 0% | 17%
6 | COc1ccc(S(=O)(=O)NC2CCN(c3cc(C)nc(Nc4cccc(C#N)c4)n3)CC2)cc1.O=C(O)C(F)(F)F [GSK1653539] | 0% | 0% | 0% | 5% | 0% | 50% | 0% | 3% | 0% | 0% | 0% | 0% | 30% | 0% | 0% | 0% | 0% | 12% | 0% | 3%
7 | Cc1nnc(-c2ccc(C)c(-c3ccc(C(=O)Nc4ccc(NS(C)(=O)=O)cc4)cc3)c2)o1 [GW702865] | 0% | 0% | 7% | 16% | 19% | 0% | 0% | 10% | 0% | 0% | 0% | 0% | 6% | 0% | 7% | 12% | 9% | 36% | 0% | 3%
8 | O=C(NCCNc1ccnc(Nc2ccc(F)cc2)n1)Nc1ccccc1F [GSK1379880] | 0% | 0% | 11% | 9% | 14% | 28% | 20% | 2% | 0% | 0% | 0% | 0% | 0% | 0% | 16% | 14% | 0% | 70% | 7% | 21%
9 | Cc1nnc(-c2ccc3ncc(-c4ccc(S(C)=O)cc4)n3c2)o1 (centres unmarked) | 12% | 0% | 0% | 0% | 0% | 0% | 9% | 17% | 3% | 0% | 0% | 0% | 5% | 14% | 0% | 0% | 42% | 80% | 0% | 0%
10 | CNc1ncnc2[nH]ncc12 [SKF-18355] | 0% | 0% | 0% | 31% | 21% | 0% | 0% | 0% | 43% | 0% | 0% | 0% | 0% | 0% | 0% | 0% | 0% | 0% | 0% | 12%
11 | O=c1cc(N2CCOCC2)nc2n(Cc3cccc(Cl)c3Cl)c(C3CC3)nn12 [GSK2358994] | 8% | 21% | 0% | 0% | 0% | 22% | 0% | 16% | 0% | 0% | 0% | 13% | 0% | 0% | 0% | 3% | 0% | 2% | 14% | 0%
12 | COc1ccc(Nc2nccc(N3CCC(NC(=O)Nc4cccc(C(C)=O)c4)C3)n2)cc1 (centres unmarked) [GSK1379731] | 0% | 0% | 0% | 2% | 12% | 0% | 16% | 0% | 6% | 0% | 0% | 13% | 0% | 9% | 0% | 18% | 0% | 38% | 7% | 9%
13 | Nc1nc(-c2ccc3c(N)n[nH]c3c2)cc(N2CCCC2)n1 [GSK2227430] | 0% | 0% | 6% | 0% | 0% | 0% | 7% | 13% | 12% | 0% | 0% | 0% | 5% | 0% | 0% | 0% | 0% | 18% | 67% | 6%
14 | O=c1cc(N2CCOCC2)nc2n(Cc3cccc4ccccc34)ccn12 [GSK2333389] | 0% | 13% | 14% | 0% | 8% | 0% | 5% | 13% | 3% | 10% | 0% | 0% | 0% | 2% | 0% | 7% | 0% | 6% | 10% | 29%
15 | Cc1cccc(-c2nc(-c3ccc(S(C)(=O)=O)cc3)sc2-c2ccncc2)c1 | 14% | 0% | 16% | 0% | 0% | 64% | 0% | 14% | 0% | 9% | 10% | 18% | 0% | 0% | 0% | 0% | 10% | 0% | 26% | 10%
16 | COc1cc(Nc2nccc(N3CCC(NC(=O)c4cccc(NC(C)=O)c4)C3)n2)cc(OC)c1OC (centres unmarked) [GSK1379754] | 37% | 68% | 49% | 23% | 5% | 0% | 6% | 20% | 20% | 26% | 0% | 0% | 0% | 4% | 0% | 20% | 0% | 54% | 30% | 18%
17 | c1ccc(-c2n[nH]cc2-c2ccnc3ccccc23)nc1 [GW271431] | 0% | 0% | 58% | 4% | 21% | 58% | 13% | 16% | 20% | 6% | 0% | 11% | 8% | 0% | 0% | 20% | 0% | 20% | 0% | 36%
18 | Fc1ccc(-c2nn3c(OCC(F)(F)F)cccc3c2-c2ccncc2)cc1 [GW514784] | 0% | 0% | 4% | 56% | 0% | 65% | 20% | 0% | 0% | 0% | 0% | 0% | 16% | 0% | 15% | 0% | 0% | 21% | 0% | 7%
19 | COC(=O)Nc1nc2cc(Oc3ccc(NC(=O)Nc4cc(F)ccc4F)cc3)ccc2[nH]1.Cl [GW701424] | 0% | 0% | 0% | 44% | 30% | 10% | 14% | 0% | 0% | 0% | 0% | 0% | 12% | 0% | 0% | 23% | 98.9% | 100% | 0% | 0%
